# From PubChem BioAssay AID463173 (ICCB-Longwood Screening Facility, Harvard Medical School, 2010)
# Hit rate of the full screen: of about 52,000 compounds, about 4,300 (8.3%) were called active. Many of the other results were omitted from the sample, so actives are more common in it than they were. Values without a mark were called inactive. No stated cut-off is given here; in the data, active means survival mostly below about 52% (no sharp cut-off); inactive means mostly above about 56%.
# Test system: DeltatarO mutant
# Assay: S. aureus survival, RN4220 and DeltatarO strains – OD600, teichoic acid synthesis inhibitors, primary screen (AID 463173)
# Settings: S. aureus RN4220 wild type/DeltatarO growth, OD600, 18 h, hits give low values, screened at 18.75 µg/mL (by protocol)
row,SMILES,survival
1,COc1ccc(CCC(=O)NCc2ccc3c(c2)CCN3C(=O)c2ccc(C)cc2)cc1,75%
2,COC(=O)c1ccc(Cn2c(=O)cc(C)c3c(C)nn(C)c32)cc1,66%
3,CC(C)(C)N(Cc1ccccc1)C(=O)CSc1nnc(CNc2ccc(F)cc2)o1,74%
4,Cc1ccc(C(=O)CSc2nnnn2C2CCCC2)cc1C,67%
5,CCCCN(Cc1cc2cc(C)ccc2[nH]c1=O)C(=O)c1cccc(Cl)c1,72%
6,Cc1ccc(CNC(=O)c2cc(=O)c3cc(C)cc(C)c3o2)cc1,102%
7,COC(=O)CSc1nc(-c2ccccc2)cc(C(F)(F)F)n1,88%
8,O=C(NCc1ccc(F)cc1)c1cnc(N2CCOCC2)c2ccccc12,95%
9,COc1ccc(OC)c(NC(=O)c2cnc(Nc3ccc(C)c(Cl)c3)c3ccccc23)c1,44% (active)
10,OCCNc1nc2ccccc2n1CCOc1ccccc1,68%
11,Cc1ccc(NC(=O)NCCOCCn2c(=O)oc3ccccc32)c(C)c1,70%
12,Cc1cc2c(cc1S(=O)(=O)NCc1ccccc1Cl)OCCN2C,106%
13,O=C(Nc1ccc(NC(=O)C2CC2)nc1)c1cccc(F)c1,77%
14,Cc1ccc(NC(=O)Cn2c(-c3cncs3)nc3ccccc32)c(Br)c1,63%
15,Cc1cc(C)cc(NC(=O)CSc2nc(=O)[nH]c3c2CCC3)c1,112%
16,Cc1cccc(OCC(=O)Nc2ccc3oc(-c4ccccc4F)nc3c2)c1,57%
17,C/C(=C\C(=O)c1cccnc1)Nc1ccccc1O,103%
18,O=C(NC12CC3CC(CC(C3)C1)C2)c1ccco1,72%
19,CCCCSCCCNC(=O)CN1C(=O)COc2ccc(S(=O)(=O)N3CCCC3)cc21,66%
20,CCCN(C(=O)Cc1c(C(=O)O)[nH]c2ccc(Cl)cc12)c1ccc(OCC)cc1,47% (active)
21,O=S(=O)(c1ccc(Cl)cc1)N1CCC(c2ccncc2)CC1,73%
22,COCCn1c(C)cc(O)c(C(c2ccc(OC)cc2)N2CCCCC2)c1=O (centres undefined),83%
23,Cc1ccc(NCc2nc3ccccc3n2CCOc2ccccc2C)cc1,3% (active)
24,CC1=C(C)C(=O)N(c2ccccn2)C1=O,93%

row,SMILES,survival
1,CCOc1ccccc1NS(=O)(=O)c1cnc(N)nc1,-1% (active)
2,Cn1cc(S(=O)(=O)N2CCCCCC2)cc1C(=O)Nc1ccc(Cl)c(C(F)(F)F)c1,67%
3,Cc1cc(C)c2c(=O)cc(C(=O)Nc3ccc(S(=O)(=O)N(C)Cc4ccccc4)cc3)oc2c1,61%
4,CC(C)(C)OC(=O)N1CCC(c2c(C(=O)NCCN3CCOCC3)cnn2-c2ccc(F)cc2F)CC1,-1% (active)
5,CCOC(=O)CN1C(C(=O)c2ccccc2)=C(OC(=O)c2ccccc2)c2ccccc2S1(=O)=O,56%
6,CCSc1nnc2c(n1)OC(c1ccc(OC)c(OC)c1)N(C(C)=O)c1ccccc1-2 (centres undefined),53%
7,Cc1c2cnn(CC(=O)NCc3ccc(Cl)cc3)c(=O)c2c(C)n1Cc1ccc(F)cc1,62%
8,CCNC(=O)c1cc2n(n1)CCCN(Cc1ccc(C)cc1)C2=O,49%
9,COc1ccc(Cl)cc1NC(=O)CSc1nc(-c2ccco2)cc(C(F)(F)F)n1,31% (active)
10,CCCCNC(=O)CCCn1c(=O)c2ccccc2n(Cc2c(C)cc(C)cc2C)c1=O,90%
11,COc1ccc(C(=O)Oc2c(Sc3ccccc3)c(C)nn2-c2ccccc2)cc1OC,47%
12,O=C1NC(=O)C2C3c4ccccc4C(c4ccccc43)C12 (centres undefined),98%
13,Cc1ccccc1NC(=O)CSC1=Nc2ccccc2C2=NC(CCC(=O)NCc3ccccc3)C(=O)N12 (centres undefined),89%
14,Cc1cc(-c2ccc(S(=O)(=O)N3CCN(c4ccc(Cl)cc4)CC3)s2)on1,124%
15,COc1ccc(CNC(=O)c2cc(-c3ccc(Cl)cc3)n[nH]2)cc1,78%
16,Cc1ccc2oc(C(=O)Nc3ccc(S(=O)(=O)N(C)Cc4ccccc4)cc3)cc(=O)c2c1,50%
17,Cc1cc(C)c(NC(=O)C2CCN(c3nn4c(=O)cc(C)nc4s3)CC2)c(C)c1,103%
18,CCn1cc(S(=O)(=O)c2cc(C)cc(C)c2)c(=O)c2cc(F)c(N3CCCC3)cc21,109%
19,O=C(Cn1c(SCc2ccccc2F)nc2ccncc21)Nc1ccccc1C(F)(F)F,66%
20,O=C(Nc1ccc(C(=O)N2CCN(c3ccc(Cl)cc3)CC2)cc1)c1nsc2ccccc12,72%
21,CCOC(=O)c1c(S(=O)(=O)N2CCCC(C(=O)Nc3cccc(C)n3)C2)c(C)n(C)c1C (centres undefined),87%
22,O=C(C1CC1)N1CCc2cc(Br)cc(S(=O)(=O)Nc3ccc(C(F)(F)F)cc3)c21,41% (active)
23,Cc1csc2nc(-c3cccc(NC(=O)C(C)C)c3)cn12,73%
24,CCn1cc(C(=O)NCc2ccc(C)cc2)c(=O)c2cc(S(=O)(=O)N(C)C3CCCCC3)ccc21,75%

row,SMILES,survival
1,CCC(=O)N1CCc2cc(Br)cc(S(=O)(=O)N3CCN(c4ccccc4)CC3)c21,73%
2,Cc1ccc2nc(-c3cccc(NC(=O)c4cccc5c(Cl)cccc45)c3)oc2c1,110%
3,Cc1occc1-c1nnc(SCC(=O)NCc2ccc3c(c2)OCO3)n1CC(C)C,88%
4,CC(C)(C)c1ccc(OCc2nc3ccccc3n2CCOc2ccccc2)cc1,10% (active)
5,CCC(=O)c1cc2c(cc1NC(=O)c1cccc(Cl)c1)OCCO2,105%
6,CCCOc1ccc(-c2nc(N3CCCCC3)c3ccccc3n2)cc1,-2% (active)
7,CCCOc1ccc(C(=O)NCC2OCCc3ccccc32)cc1 (centres undefined),49%
8,Cc1ccc2oc(-c3cc(NC(=O)c4oc5ccccc5c4C)ccc3Cl)nc2c1,62%
9,COc1ccc(S(=O)(=O)NCC(c2ccco2)N2CCN(c3ccc(F)cc3)CC2)cc1 (centres undefined),84%
10,Cc1ccc2c(c1)C(c1ccccc1)N(C(=O)COc1ccc(Cl)cc1Cl)CC(=O)N2 (centres undefined),49% (active)
11,Cn1nnnc1SCCCNCc1cccc(OCc2ccc(F)cc2)c1,115%
12,O=C(Nc1nnc(S(=O)(=O)N2CCCc3ccccc32)s1)c1ccc(Cl)cc1,15% (active)
13,CCOc1ccc(N2CC(c3nc4ccccc4n3CC(C)C)CC2=O)cc1 (centres undefined),56%
14,CCOc1ccc(CC(=O)Nc2c(C(=O)c3ccc(F)cc3)oc3ccccc23)cc1OCC,42% (active)
15,O=C(c1ccc2c(c1)N(Cc1ccc(Cl)cc1)C(=O)c1ccccc1S2(=O)=O)N1CCN(Cc2ccccc2)CC1,78%
16,CCc1ccc(NC(=O)CN2C(=O)CC(c3ccccc3)Sc3ccccc32)cc1 (centres undefined),113%
17,O=C(Cn1c(-c2cccs2)cc2cc(F)ccc21)N1CCN(c2ccccc2)CC1,71%
18,COC(=O)c1ccccc1NC(=O)CSc1nc(-c2ccccc2)cc(C(F)(F)F)n1,25% (active)
19,Cc1cccc(-c2nc3cc(NC(=O)c4ccc(OCC(C)C)cc4)ccc3o2)c1,113%
20,CCOc1ccccc1NC(=O)CSc1nc(-c2cccs2)cc(C(F)(F)F)n1,69%
21,Cc1cc(C)n(-c2nc3ccccc3nc2Nc2cc(C(=O)O)ccc2C)n1,42% (active)
22,COc1ccc(OC)c2sc(N3CCN(C(=O)C4COc5ccccc5O4)CC3)nc12 (centres undefined),88%
23,COc1cc2nc(NCCc3ccccc3)n3nc(-c4cccnc4)nc3c2cc1OC,118%
24,Cc1ccc(S(=O)(=O)Nc2nnc(CC(C)(C)C)s2)cc1,87%

row,SMILES,survival
1,CC(=O)Nc1ccc(S(=O)(=O)NC2(C(F)(F)F)C(=O)Nc3c2c(=O)[nH]c(=O)n3-c2cccc(Cl)c2)cc1 (centres undefined),84%
2,CCCCN1C(=O)C(O)(CC(=O)c2ccc(CC)cc2)c2cc(Br)ccc21 (centres undefined),32% (active)
3,COc1cc(C(=O)NCCc2sc(-c3ccc(C)cc3)nc2C)cc(OC)c1OC,80%
4,O=C(c1ccccc1)n1nc(-c2ccc(Cl)cc2)nc1NCc1ccco1,23% (active)
5,O=C(COc1ccccc1)Nc1nnc(S(=O)(=O)N2CCCCCC2)s1,79%
6,COc1ccc(OC)c(NC(=O)C2=C(C)C(=O)OC23CCCCCC3)c1,131%
7,Cc1ccccc1N1CCN(S(=O)(=O)c2nnc(NC(=O)c3ccc(C(C)C)cc3)s2)CC1,38% (active)
8,O=S1(=O)N=C(SCCO)c2ccccc21,85%
9,CCOC(=O)c1oc2c(c1C)-c1nn(Cc3ccc(Cl)cc3)cc1CC2,16% (active)
10,O=C(COc1ccc(Cl)cc1)Nc1ccc(C(=O)OCc2cc(=O)n3ccsc3n2)cc1,88%
11,Cc1cc(C)cc(Oc2nc3ccccn3c(=O)c2/C=C(\C#N)c2nc3ccccc3s2)c1,60%
12,Cc1cc(N2CCN(C)CC2)nc2ccc(NC(=O)c3ccccc3F)cc12,122%
13,CCOC(=O)c1c(C)[nH]c(C)c1S(=O)(=O)NCC(=O)Nc1cccc(SC)c1,66%
14,COc1ccc(CNC(=O)C2CCN(c3nnc(-n4cccc4CNc4ccc(C)cc4)s3)CC2)c(OC)c1,70%
15,CCn1cc(S(=O)(=O)c2cccc(C)c2)c(=O)c2cc(F)c(N3CCN(c4ccccc4)CC3)cc21,84%
16,Cc1ccc(C)c(CNC(=O)c2ccc3c(c2)nc2n3CCC(C)C2)c1 (centres undefined),91%
17,Cc1ccc(NC(=O)c2oc3ccc(S(=O)(=O)N4CCCCC4)cc3c2C)c(C)c1,79%
18,Cc1ccc(NC(=O)N(Cc2cn(C)c3ccccc23)C2CCCCC2)cc1C,-13% (active)
19,O=C(CN1C(=O)C(c2ccc(F)cc2)=NC12CCCCCC2)Nc1ccc(F)c(Cl)c1,40% (active)
20,COc1ccc(-c2nc(C)c(CCNC(=O)C(=O)Nc3ccccc3F)s2)cc1,115%
21,Cc1c(C(=O)NCc2cccc(F)c2)oc2c1-c1[nH]ncc1CC2,71%
22,CC(CNC(=O)c1ccc(Cn2c(=O)c3cccn3c3cccnc32)cc1)c1ccccc1 (centres undefined),41% (active)
